The list is not random: actives were taken first. Their share in the collection is about 2.4%.
TNF death inh = TNF-alpha cell death inhibition in Jurkat FADD-/- cells. Jurkat FADD-/- TNF necroptosis rescue, ATP luminescence, 24 h; 0 = TNF only, 100 = no-TNF cells. activation (protection from cell death), % at 10 µM. actives 0.068% (n = 220,000);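 active = activation, meaning protection from cell death, of at least 50% relative to plate controls; inactive = activation below 50%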;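 note: necroptosis triggered by 40 ng/mL TNF-alpha added together with compound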
L929 necroptosis = blocks zVAD induced death of L929 cells; L929 zVAD necroptosis rescue, ATP luminescence, 24 h; with zVAD 60 µM; viability rescue, % at 10 µM; actives 0.38% (n = 220,000); AID 1377;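 active = activation, scaled between plate controls, above about 75%, limit read from the data; inactive = activation under that limit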;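 note: 0% = zVAD with DMSO and 100% = DMSO alone without zVAD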
DTT redox prof = compounds producing H2O2 with reducing agent – biochemical, NIH compound library profiling, artefact control for MLSCN library redox annotation, primary screen; DTT-dependent redox cycling H2O2, phenol red/HRP absorbance; 100% = 100 µM peroxide control, 0% = buffer; activation, % at 10 µM; actives 0.03% (n = 200,000); AID 878;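 active = activation of at least 50% relative to the plate's high and low controls in the primary single-dose screen; inactive = activation below 50%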;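 note: compound incubated with DTT at 0.8 mM final as the reducing agent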
WT yeast gro inh = growth inhibition of WT yeast, mitochondrial fusion screen; inhibition, % at 10 µM; actives 2.1% (n = 190,000); mitochondrial fusion phenotypic screen, WT strain; in the data active = inhibition above about 58%; tested in S. cerevisiae
PKD1 kinase inh = PKD1 (human) kinase inhibition; Q15139; PKD1 kinase fluorescence polarization assay; inhibition, % (no concentration beside the values); actives 0.056% (n = 200,000); in the data active = inhibition above about 50%
Target sequence (Q15139 whole entry, looked up): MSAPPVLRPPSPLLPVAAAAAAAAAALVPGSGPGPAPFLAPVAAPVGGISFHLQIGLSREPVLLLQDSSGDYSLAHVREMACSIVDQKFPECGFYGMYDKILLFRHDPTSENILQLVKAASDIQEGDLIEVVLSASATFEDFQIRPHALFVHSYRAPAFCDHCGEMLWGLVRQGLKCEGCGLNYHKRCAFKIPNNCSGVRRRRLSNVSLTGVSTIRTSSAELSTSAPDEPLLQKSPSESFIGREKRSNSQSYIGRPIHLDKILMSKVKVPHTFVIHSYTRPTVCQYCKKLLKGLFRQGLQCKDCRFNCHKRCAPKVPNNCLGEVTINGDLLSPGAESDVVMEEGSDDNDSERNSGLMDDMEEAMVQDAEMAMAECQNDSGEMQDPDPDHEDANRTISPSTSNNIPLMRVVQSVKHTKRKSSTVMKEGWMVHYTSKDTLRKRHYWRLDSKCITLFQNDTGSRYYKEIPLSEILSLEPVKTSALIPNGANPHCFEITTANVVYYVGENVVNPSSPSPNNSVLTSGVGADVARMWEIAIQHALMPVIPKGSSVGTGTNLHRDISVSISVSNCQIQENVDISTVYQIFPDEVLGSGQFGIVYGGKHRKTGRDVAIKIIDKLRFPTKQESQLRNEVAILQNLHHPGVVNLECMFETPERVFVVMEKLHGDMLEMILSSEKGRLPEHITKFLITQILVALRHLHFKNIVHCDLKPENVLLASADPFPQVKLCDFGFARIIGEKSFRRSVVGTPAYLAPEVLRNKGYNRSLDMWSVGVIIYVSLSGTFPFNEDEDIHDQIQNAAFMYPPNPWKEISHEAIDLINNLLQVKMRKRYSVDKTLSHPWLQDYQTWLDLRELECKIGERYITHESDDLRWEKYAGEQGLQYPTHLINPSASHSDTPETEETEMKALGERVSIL
PERK inh = human PERK inhibition, primary cell-based screen; Q9NZJ5; CHO PERK-DD fusion, SEAP luminescence translation reporter; inhibition, % at 5.6 µM; actives 0.17% (n = 220,000); AID 1416;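 active = inhibition above the mean inhibition of all tested compounds plus 3 SD, set separately per screening campaign, cut at about 2.9% in these data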;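 note: PERK kinase domain activated by AP20187 dimerizer at 100 nM; 0% = DMSO with dimerizer and 100% = rapamycin at 8.4 µM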
* hit, by the source's call; nt = no result shown.

SMILES	TNF death inh	L929 necroptosis	DTT redox prof	WT yeast gro inh	PKD1 kinase inh	PERK inh
C/C(CC(=O)NCc1ccco1)=N\NC(=O)C(c1ccccc1)c1ccccc1	27	77*	-1	-7	-10	1
CCCC(c1nnnn1C(C)(C)C)N1CCN(C(=O)c2ccco2)CC1 (stereo not drawn)	0	0	0	-1	5	0
O=c1[nH]c(/C=C/c2cccc3ccccc23)nc2ccccc12	0	0	-1	11	-8	-1
COc1cc(NC(=O)COc2ccc(-n3ccnc3)cc2)cc(OC)c1	-1	73	10	-18	5	0
Cc1ccc(-c2c(C(=O)N(C)Cc3ccccc3)oc(=O)c3ccccc23)cc1	-1	1	0	67*	-13	-1
CC(=O)NCC(=O)OCC(=O)c1ccc(Br)cc1	1	0	nt	0	-6	0
C=CCc1c(C)[nH]c2c(OC)cccc2c1=S	0	1	-1	67*	-4	0
CCC(=NCc1ccc(Cl)c(Cl)c1)c1nc(-c2ccco2)oc1O	2	1	1	67*	-3	0
CC1CC1C(=O)OCC(=O)NCc1ccc(Cl)cc1Cl (stereo not drawn)	0	1	0	82*	-1	2
Nc1ccc2nc(CN3CCOCC3)[nH]c2c1	1	0	0	66*	0	1
C=CCn1c(C)cc(C2=NNC(=NCc3ccccc3)SC2)c1C	1	6	0	1	-6	0
CCc1oc2ccccc2c1C(=O)c1cc(Br)c(O)c(Br)c1	2	4	0	85*	10	0
CSc1ccc(CN(C)CC(=O)Nc2ccc(C)cc2Br)cc1	3	0	1	62*	-10	0
N/C(=N\OC(=O)N1c2ccccc2Sc2ccccc21)c1ccccc1	-3	2	0	66*	-4	-1
O=Cc1ccc(Sc2ncccn2)o1	1	0	0	4	-6	1
Cn1c(O)c(N=NC(=S)Nc2ccccc2F)c2cc(S(=O)(=O)N3CCOCC3)ccc21	-1	0	0	74*	-2	1
CC(C)C(=O)Nc1ccc2c(c1)nc(CCN1CCN(C)CC1)n2C	0	0	0	-19	0	3.6*
COc1ccc(C(=O)N2c3cc4c(cc3C(C)=CC2(C)C)OCO4)cc1	2	0	3	60*	1	0
NC(=O)c1ccc(NC(=O)COC(=O)c2c3c(nc4ccccc24)/C(=C\c2cccs2)CCC3)cc1	-4	25	0	76*	-13	-1
Cc1noc(C)c1CSCc1ccc(Cl)cc1	0	0	-1	10	0	1
COc1cccc(CC(=O)Nc2ccc3nc(C)sc3c2)c1	2	0	0	64*	-4	0
Cc1cccc(N2C(=O)C(Oc3ccc(Cl)cc3Cl)C2C=O)c1C (stereo not drawn)	-2	-1	0	75*	-6	0
Cc1c(NC(=O)CCc2ccccc2)cccc1[N+](=O)[O-]	2	1	0	6	1	1
CCN1CCN(C(CNS(=O)(=O)c2cccs2)c2cccnc2)CC1 (stereo not drawn)	6	0	nt	nt	nt	1
c1ccc(Oc2c3ccccc3nc3ccccc23)cc1	-16	-1	nt	nt	nt	1
SMILES	TNF death inh	L929 necroptosis	DTT redox prof	WT yeast gro inh	PKD1 kinase inh	PERK inh
CC(C)CNS(=O)(=O)c1ccc(S(=O)(=O)N2CCCN(Cc3ccccc3)C2)cc1	-3	0	2	83*	-18	1
Cc1ccc(N)c2c1OCCC2=O	0	1	0	-13	-5	1
Cc1cc(NC(=O)COC(=O)[C@H](C)NC(=O)c2ccccc2)no1	-1	0	3	nt	-4	0
CCN(CC)C1CCCCC1NS(=O)(=O)c1ccc(Cl)cc1 (stereo not drawn)	0	0	0	3	-12	1
COc1ccc(OCC(=O)NNC(=O)c2cccc(O)c2)cc1	0	0	1	8	5	2
Cc1ccc(NC(=O)COC(=O)CNC(=O)c2ccc(Br)cc2)c(C)c1	0	0	0	0	-8	1
Cn1c(SCC(=O)N2CCCC2=O)nc2ccccc21	0	2	-1	-12	-7	1
Cc1ccc(NC(=O)C(OC(=O)c2ccc(O)cc2)c2ccccc2)cc1Cl (stereo not drawn)	4	65	0	89*	-7	0
CN(C)S(=O)(=O)c1cccc(NC(=O)COC(=O)CNC(=O)c2ccccc2F)c1	2	1	nt	nt	nt	0
COc1ccccc1N1CCN(CCCOc2ccc(F)cc2)CC1	4	1	1	23	3	0
O=C1NN=C(c2ccc(Cl)cc2)CC1c1c[nH]c2ccccc12 (stereo not drawn)	2	0	0	66*	-13	1
CCC(C)c1ccc(O)c(NC(=S)NC(=O)c2cccnc2)c1 (stereo not drawn)	-7	-1	-1	43	2	1
COc1ccc(NC(=O)Cc2coc3cc(C)c(C(C)C)cc23)cc1S(=O)(=O)N1CCOCC1	-3	0	0	-20	-3	0
O=C(Nc1cc(S(=O)(=O)N2CCOCC2)ccc1Cl)C(=O)c1c(-c2ccccc2)cc2ccccn12	-2	0	-1	99*	-7	-2
Cc1ccc(C)c(NC(=S)NCCc2ccc(F)cc2)c1	-12	-1	0	69*	-3	0
CC(C)(C)c1ccc(C(=O)N/N=C/c2ccc(OCCCF)cc2)cc1	-1	5	0	9	-1	0
Cc1ccccc1Oc1cccc(C(=O)/C(C#N)=C/N(C)C)c1	-2	0	0	-30	4	0
COC(=O)NCC(C)OC(=O)Nc1cccc(Cl)c1 (stereo not drawn)	2	1	4	1	4	0
COc1ccc(C(=O)NC(=S)N2CC(C)OC(C)C2)cc1OC (stereo not drawn)	2	1	0	-6	-2	0
Cc1nc2c(=O)n(C)c(=O)n(C)c2nc1Cl	-14	11	0	58*	5	0
CSc1nc2ncc3c(n2n1)CC(C)(C)CC3=O	0	2	0	-2	-1	0
CSc1ccc(CN2CCC(CO)(Cc3ccc(Cl)cc3)CC2)cc1	2	2	-2	67*	4	-1
O=C(NCc1ccccn1)C1CN(S(=O)(=O)c2ccccc2)CCN1S(=O)(=O)c1ccccc1 (stereo not drawn)	0	0	-1	2	0	-1
CC1CCCCN1c1ccc(N)cc1C(N)=O (stereo not drawn)	1	2	0	-13	-1	1
CCCCCOc1ccc(Br)cc1CSC(=N)N	-5	0	0	65*	3	-1
